PubChem BioAssay (NCATS)
“And” between values parts separate entries of the source, which are not always exact repeats. Equal values may be shown once. Inconclusive results are not listed. The source made the active and inactive calls. Calls come from the whole dose curve; as a rule, active = well fitted curve in the direction sought with a large enough effect; inconclusive = small, poorly fitted or top-dose-only effect, or another doubt; inactive = no such curve, though single readings can be large; an effect the other way counts as inactive or inconclusive.

Experiments:
[1] = Quantitative highthroughput screen to assess conditional lethalithy of NOMO1 cells grown in RPMI1640 with dialyzed fetal bovine serum (RPMI+ds) (AID 1963877); details: NOMO1 in RPMI+dialyzed FBS viability, ATP luminescence, 48 h; series mostly up to 45.8 µM; note: nearly all actives have a fitted effect of over 30% in size; note: potency is the fitted concentration of half-maximal effect;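 for viability: 100% = DMSO control wells and 0% = empty wells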
In short: (§1)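 Each medium arm—HPLM with 10% dialyzed FBS, or RPMI1640 with 5 mM glucose and 10% untreated or dialyzed FBS—was screened against an 11-point, 3-fold compound titration for 48 h at 37 °C, with CellTiter-Glo luminescence as endpoint.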

[2] = Quantitative highthroughput screen to assess conditional lethalithy of NOMO1 cells grown in Human Plasma-Like Medium with dialyzed fetal bovine serum (HPLM+ds) (AID 1963878); details: NOMO1 AML cells in HPLM+ds, CellTiter-Glo viability, 48 h; series mostly up to 45.8 µM; note: nearly all actives have a fitted effect of over 35% in size; note: potency is the fitted concentration of half-maximal effect;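 for viability: 100% = DMSO wells and 0% = empty wells on each plate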
In short: as §1

[3] = Quantitative highthroughput screen to assess conditional lethalithy of P12 Ichikawa cells grown in Human Plasma-Like Medium with dialyzed fetal bovine serum (HPLM+ds) (AID 1963879); details: ATP luminescence, 48 h; Potency: viability; series mostly up to 45.8 µM; note: nearly all actives have a fitted effect of over 35% in size; note: potency is the fitted concentration of half-maximal effect
In short: as §1

[4] = Quantitative highthroughput screen to assess conditional lethalithy of P12 Ichikawa cells grown in RPMI1640 with dialyzed fetal bovine serum (RPMI+ds) (AID 1963880); details: ATP luminescence, 48 h; Potency: P12-Ichikawa viability; series mostly up to 45.8 µM; note: nearly all actives have a fitted effect of over 35% in size; note: potency is the fitted concentration of half-maximal effect;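 for viability: 100% = DMSO wells and 0% = empty wells on each plate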
In short: as §1

[5] = Quantitative highthroughput screen to assess conditional lethalithy of P12 Ichikawa cells grown in RPMI1640 with untreated serum (RPMI+s) (AID 1963881); details: ATP luminescence, 48 h; Potency: viability; series mostly up to 45.8 µM; note: nearly all actives have a fitted effect of over 35% in size; note: potency is the fitted concentration of half-maximal effect;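 for viability: 100% = DMSO wells and 0% = empty wells without cells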
In short: as §1

[6] = Quantitative highthroughput screen to assess conditional lethalithy of SEM cells grown in RPMI1640 with unreated serum (RPMI+s) (AID 1963883); details: SEM B-ALL cells, CellTiter-Glo viability, 48 h; series mostly up to 45.8 µM; note: nearly all actives have a fitted effect of over 35% in size; note: potency is the fitted concentration of half-maximal effect;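 for viability: 100% = DMSO wells and 0% = empty wells without cells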
In short: as §1

[7] = Quantitative highthroughput screen to assess conditional lethalithy of SEM cells grown in Human Plasma-Like Medium with dialyzed fetal bovine serum (HPLM+ds) (AID 1963882); details: SEM B-ALL cells in HPLM+ds, CellTiter-Glo viability, 48 h; series mostly up to 45.8 µM; note: nearly all actives have a fitted effect of over 35% in size; note: potency is the fitted concentration of half-maximal effect
In short: as §1

[8] = Quantitative highthroughput screen to assess conditional lethalithy of SEM cells grown in RPMI1640 with dialyzed fetal bovine serum (RPMI+ds) (AID 1963884); details: SEM B-ALL cells, RPMI+dialyzed FBS, CellTiter-Glo viability, 48 h; series mostly up to 45.8 µM; note: nearly all actives have a fitted effect of over 35% in size; note: potency is the fitted concentration of half-maximal effect;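 for viability: 100% = DMSO control wells and 0% = empty wells without cells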
In short: as §1

[9] = Cellular viability qHTS for adrenocortical cancer (ACC) cell line SW-13 (AID 1963989); details: SW-13 ACC cells viability, CellTiter-Glo, 48 h; activity (max response): active compounds read low;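 note: cells grown in serum-free medium with ITS supplement; % is set by controls: 0 for no effect and ±100 for the full control effect; nearly all actives have a fitted effect of over 65% in size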
In short: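 Viability was read as CellTiter-Glo luminescence after 48 h compound treatment (up to 46 uM final) of SW-13 cells grown serum-free; titration curves were fit with a four-parameter logistic model to give IC50 and efficacy.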

[10] = Cellular viability qHTS for adrenocortical cancer (ACC) cell line NCI-H295R (AID 1963990); details: CellTiter-Glo ATP luminescence, 48 h; series mostly up to 46.1 µM; note: nearly all actives have a fitted effect of over 60% in size; note: potency is the fitted concentration of half-maximal effect
In short: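 CellTiter-Glo ATP luminescence, read 48 h after compound addition, measured viability of NCI-H295R adrenocortical cells grown serum-free with ITS. Final concentrations spanned up to 46 uM. Data normalized to DMSO and doxorubicin, fitted for IC50 and maximal response.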

CC=C1C2C=C(C)CC1(N)c1ccc(=O)[nH]c1C2 (stereo not given)
inactive: Potency [1] | Potency [2] | Potency [3] | Potency [4] | Potency [5] | Potency [6]

CC[C@H]1CN2CCc3cc(OC)c(OC)cc3[C@H]2C[C@@H]1C[C@@H]1NCCc2cc(OC)c(OC)cc21
active: Potency [1] 0.469 µM | Potency [2] 0.526 µM | Potency [3] 209 nM | Potency [4] 0.418 µM | Potency [5] 0.235 µM | Potency [6] 235 nM

CNC(=O)c1ccc(N2C(=S)N(c3cnc(C#N)c(C(F)(F)F)c3)C(=O)C23CCC3)cc1F
active: Potency [1] 2.35 µM
inactive: Potency [3] | Potency [4] | Potency [5] | Potency [7] | Potency [6] | Potency [8] | activity (max response) [9] 4.43%

CC(C)[N+]1(C)[C@@H]2CC[C@H]1CC(OC(=O)C(CO)c1ccccc1)C2 (stereo not given in full)
active: Potency [2] 13.2 µM

O=C(Nc1ccccc1)Nc1ccc(-c2ccc(C(=O)[C@H]3CCC[C@H]3C(=O)O)cc2)cc1
inactive: Potency [3] | Potency [5] | Potency [7] | Potency [8]
active: Potency [1] 6.62 µM

CN(C)CCOc1cc(-c2cn[nH]c2)ccc1NC(=O)C1COc2ccccc2O1 (stereo not given)
inactive: Potency [3] | Potency [4]
active: Potency [1] 6.62 µM | Potency [10] 17.8 µM

CC1(C)[C@H](O[C@H]2O[C@H](C(=O)O)[C@@H](O)[C@H](O)[C@H]2O[C@@H]2O[C@H](C(=O)O)[C@@H](O)[C@H](O)[C@H]2O)CC[C@@]2(C)[C@H]1CC[C@]1(C)[C@H]2C(=O)C=C2[C@H]3C[C@@](C)(C(=O)O)CC[C@]3(C)CC[C@]21C
inactive: Potency [1] | Potency [3] | Potency [4] | Potency [5] | Potency [7] | Potency [6]

Nc1cccc2c1C(=O)N(C1CCC(=O)NC1=O)C2=O (stereo not given)
inactive: Potency [1] | activity (max response) [9] 11.8% | Potency [10]
active: Potency [4] 14.8 µM | Potency [5] 16.6 µM

C[C@@H]1C[C@H]2[C@@H]3CCC4=CC(=O)C=C[C@]4(C)[C@@]3(F)[C@@H](O)C[C@]2(C)[C@@]1(O)C(=O)CO
inactive: Potency [1] | activity (max response) [9] 6.21% and 9.17% | Potency [10]

O=C1Nc2ccc(I)cc2C1=Cc1cc(Br)c(O)c(Br)c1
active: Potency [6] 16600 nM | Potency [8] 18.7 µM
inactive: Potency [2] | Potency [3] | Potency [4] | Potency [5] | Potency [7]

OC[C@H]1O[C@@H](Oc2cc(O)cc(C=Cc3ccc(O)cc3)c2)[C@H](O)[C@@H](O)[C@H]1O
active: Potency [1] 2.35 µM
inactive: Potency [3] | Potency [4] | Potency [5] | Potency [7] | Potency [6] | Potency [8]

Cc1ccc2c(c1)C(=O)[C@]1(O)CCN(c3ccccc3)C1=N2
inactive: Potency [1] | Potency [2] | Potency [5] | Potency [7] | Potency [6] | Potency [8] | Potency [10]

CC(O)=C(C#N)C(=O)Nc1ccc(C(F)(F)F)cc1
inactive: Potency [1] | Potency [2] | Potency [3] | Potency [5]

NC(=O)c1ncn([C@@H]2O[C@H](CO)[C@@H](O)[C@@H]2O)c1N
active: Potency [7] 18.7 µM
inactive: Potency [1] | Potency [2] | Potency [3] | Potency [4]

CN1C(=O)C[C@H](C(=O)N[C@@H](Cc2cnc[nH]2)C(=O)N2CCC[C@@H]2C(N)=O)NC1=O
inactive: Potency [1] | Potency [2] | Potency [3] | Potency [4] | Potency [5] | Potency [10]

OCc1ccccc1O[C@@H]1O[C@H](CO)[C@H](O)[C@H](O)[C@H]1O
active: Potency [1] 13.2 µM | Potency [2] 7.43 µM | Potency [4] 16.6 µM

CC=C(C(=CC)c1ccc(O)cc1)c1ccc(O)cc1
inactive: Potency [1] | Potency [2] | Potency [3] | Potency [5] | Potency [7]

CNC(=O)[C@H](CC1=CN=C2C=CCC=C12)NC(=O)[C@@H](CC(=O)NO)CC(C)C
active: Potency [1] 8.33 µM | Potency [2] 5.9 µM
inactive: Potency [6] | Potency [8]

CC(C)N1[N]C(=C2C=c3cc(O)ccc3=N2)c2c(N)ncnc21
active: Potency [1] 7.43 µM | Potency [2] 0.935 µM | Potency [5] 4.18 µM | Potency [7] 1.48 µM | Potency [6] 2960 nM

Cc1cc(C=c2sc3nc4ccccc4n3c2=O)c(C)n1-c1ccccc1
inactive: Potency [1] | Potency [2] | Potency [3] | Potency [7] | Potency [6] | Potency [8]

Cc1ccccc1C(C(=O)NC1CCCC1)N(C(=O)Cn1cnc2ccccc21)c1cccc(F)c1 (stereo not given)
inactive: Potency [2] | Potency [3] | Potency [4] | Potency [5] | Potency [7] | Potency [8]

CC(C)OC(=O)OCOP(=O)(CO[C@H](C)Cn1cnc2c(N)ncnc21)OCOC(=O)OC(C)C
inactive: Potency [3] | Potency [4] | Potency [10]
active: Potency [1] 23.5 µM

CC(=O)[C@]1(O)Cc2c(O)c3c(c(O)c2[C@@H](O[C@H]2C[C@H](N)[C@@H](O)[C@H](C)O2)C1)C(=O)c1ccccc1C3=O
active: Potency [1] 3.72 µM | Potency [2] 2.96 µM | Potency [4] 1.48 µM | Potency [5] 1.48 µM | Potency [7] 1.05 µM | Potency [6] 833 nM | Potency [8] 1.05 µM
